From ChEMBL document CHEMBL3988442, “University of Dundee, Small-Polar-MMV Screening Library” (2021)
Screen size: about 48,000 compounds; about 13,000 (27%) showed an effect of 50% or more. This is one part of the list.

test system: Wolbachia pipientis; assay: Anti-Wolbachia Cell-Based Screen; assay type: functional; set-up: scale not given: in the data most compounds retested in dose-response had high values; conditions: 5 µM

| Compound | Percent Effect |
| --- | --- |
| O=S(=O)(c1cccnc1)N1C[C@@H]2COC[C@]2(COCC2CC2)C1 | 5.387% |
| COCCC(=O)N1CCN(CC(C)C)c2nc(C)ccc2C1.O=C(O)C(F)(F)F | 6.482% |
| CN(C)c1ccc(NC(=O)NCc2ccc(Cl)s2)cn1 | 9.088% |
| Cc1cnn(C2CN(CC(=O)N(C)Cc3cccs3)C2)c1 | -27.07% |
| CNC(=O)c1cc(OC)c(OC)cc1N(C)S(C)(=O)=O | -22.7% |
| CN(C)S(=O)(=O)N1CC[C@]2(O)CCN(c3nccs3)C[C@@H]2C1 | -7.348% |
| CC(C)(C)NC(=O)Cn1c(=O)n(Cc2ccco2)c2ncccc21 | 95.67% |
| COCCNC(=O)[C@@H]1C[C@@H]2CCN(c3ncccn3)C[C@H]2O1.O=C(O)C(F)(F)F | 90.69% |
| O=C(NCCCn1ccnc1)c1csc2c1CCCC2 | 4.867% |
| CC(C)c1cnc(CN2CCCC(c3cc(C(N)=O)[nH]n3)C2)o1 (stereo not given) | 94.99% |
| CN1CCN(S(=O)(=O)c2ccc3c(c2)CN(C(=O)C(C)(C)C)CC3)CC1 | -9.365% |
| CCn1cc(NC(=O)C2CCN(Cc3nc(C(C)C)no3)CC2)cn1 | 89.67% |
| CN1CCC(N(CCc2ccccc2)Cc2noc(C3CC3)n2)CC1 | 8.424% |
| Cc1cc(C(=O)N2CCCC(c3cc(=O)nc4n3CCC4)C2)on1 (stereo not given) | 100.5% |
| Cc1ccc(C)c(CSc2nnc(C(N)C(C)C)o2)c1.Cl (stereo not given) | 129.6% |
| CC(=O)N1CCCc2sc(C(=O)NC3CC3)nc21 | 2.286% |
| CCNc1ncc(C(=O)NC2CCOCC2)cn1 | -0.8414% |
| CC(=O)N1CCC2(CC1)C(=O)N(C)c1c(F)cccc12 | 2.868% |
| COc1ccc(-c2csc(-c3cccc(C(=O)O)c3)n2)cc1OC | -12.11% |
| CCC(CC)CNCC1(S(C)(=O)=O)CCOCC1 | -4.414% |
| CC(=O)c1c(N(C)C)ccnc1C(F)(F)F | -9.795% |
| c1sc(C2CCCCC2)nc1CN1CCn2c(nnc2C2CC2)C1 | 99.95% |

| Compound | Percent Effect |
| --- | --- |
| NC(=O)c1ccc(S(=O)(=O)NC2CCN(Cc3ccccc3)C2=O)cc1 (stereo not given) | -1.969% |
| CCC(C)(N)c1nc(C(C)C)cc(=O)[nH]1.Cl (stereo not given) | -2.59% |
| O=S(=O)(Nc1ncccc1F)c1cc(Cl)cc2c1OCC2 | -5.525% |
| Cc1cc(CN(C)C(=O)C2CCC(=O)N(CC3CCCCC3)C2)n[nH]1 (stereo not given) | 15.57% |
| Cc1cccc(S(=O)(=O)NCC(C)(C)CC(C)O)c1C#N (stereo not given) | -19.79% |
| CCn1c(C2CCCN(Cc3nccn3CCOC)C2)nn(C)c1=O (stereo not given) | 3.298% |
| Cc1ccc2c(n1)N(CCN(C)C)CCN(Cc1c(C)noc1C)C2.O=C(O)C(F)(F)F.O=C(O)C(F)(F)F.O=C(O)C(F)(F)F | 11.23% |
| O=C(CSC1CCc2ccccc2NC1=O)NCCO (stereo not given) | -0.2821% |
| O=C(O)C(F)(F)F.O=C(O)C(F)(F)F.c1cc2c(cc1CN1C[C@@H]3COC[C@@H](N4CCCC4)[C@@H]3C1)OCO2 | 5.593% |
| CCCn1c(SCC(N)=O)nnc1-c1csc2c1CCCC2 | 99.65% |
| OC(COc1ccccc1)CN1CCC(c2ccn[nH]2)CC1 (stereo not given) | 2.003% |
| Cc1ccc(NCc2ncc(C(C)(C)C)o2)c(Cl)c1 | -11.33% |
| CC(CS(C)(=O)=O)N(C(=O)Nc1ccc(F)cc1F)C1CC1 (stereo not given) | 2.637% |
| O=C(c1ccco1)N1CCC(n2nc(-c3ccco3)ccc2=O)CC1 | 74.86% |
| Cc1nc(CC(=O)N2CCCCC2c2ccn3ccnc3n2)cs1 (stereo not given) | -8.343% |
| Cc1nn(C)c(N2CCOCC2)c1CNCc1ccc2c(c1)OCO2 | 96.35% |
| N[C@@H]1CCN(Cc2ccccc2CS(=O)(=O)c2ccccc2)C[C@H]1O | -11.48% |
| CC[C@@H]1N(Cc2ccoc2)CCC[C@]12CCC(=O)N2CCOC.O=C(O)C(F)(F)F | 119.5% |
| Cc1cnc(N2CCCC3(COCCN(c4ccc(C)nn4)C3)C2)nc1 (stereo not given) | 111.1% |
| CN(C)C(=O)c1cccnc1-c1ccc2c(c1)OCO2 | -0.5608% |
| COCCN(C)CC1CCCN1S(=O)(=O)c1cc(C)oc1C (stereo not given) | 0.4223% |
| CCCSc1ncc(-c2nccn2CCC(N)=O)cn1 | -44.89% |

| Compound | Percent Effect |
| --- | --- |
| CN(C)C(=O)CCC[S+]([O-])Cc1ccc(F)c(F)c1 (stereo not given) | -13.45% |
| Cc1ccc(CN2CC(C(=O)N3CCCC3)C3(CCOCC3)C2)s1.O=C(O)C(F)(F)F (stereo not given) | -16.58% |
| CN(C)CCn1c2c(ccc1=O)CCN(Cc1cnn(C)c1)CC2.O=C(O)C(F)(F)F.O=C(O)C(F)(F)F | 120.7% |
| COc1cc(N2CCCC(c3ncc[nH]3)C2)ncn1 (stereo not given) | -14.93% |
| O=C(CSCc1ccccn1)NCC1CC1 | 22.7% |
| CC(C)CCN1C2(CCN(C(=O)CN(C)C)C2)c2ccccc2S1(=O)=O.O=C(O)C(F)(F)F (stereo not given) | 95.71% |
| N#Cc1cccc(C(=O)N2C[C@H]3CC[C@@H]2CN(C(=O)C2CCC2)C3)c1 | -9.215% |
| Cc1nc(C)n(CC2CCCN2CCC(=O)N2CCCCC2)n1 (stereo not given) | 145.3% |
| O=C(NC1(C(=O)O)CCCCC1)C1Cc2ccccc2O1 (stereo not given) | 26.74% |
| CC(=O)N1CCCc2sc(C(=O)Nc3ccc(C)nc3)nc21 | -6.006% |
| O=C(NCCc1ccc2c(c1)OCO2)C1CCCN(Cc2ccco2)C1 (stereo not given) | -5.327% |
| CCc1nnc(NCc2cccc(OC)c2OC)o1 | 1.756% |
| O=S(=O)(NCCN1CCOCC1)c1cncc(Cl)c1 | -2.689% |
| CCOc1ccc(NC(=O)CN2CCN(c3nccn3C)CC2)cc1 | 10.39% |
| CS(=O)(=O)N1CCc2sc(C(=O)NCc3ccncc3)cc21 | 102.3% |
| Cc1nc(CNC(=O)c2oc3ccccc3c2CN(C)C)oc1C | 12.17% |
| Cc1ccc(OCCN(C)Cc2nc3c(cnn3C)c(=O)[nH]2)cc1 | 122.7% |
| CC(=O)NC1Cc2ccc(S(=O)(=O)NCCNc3ccccn3)cc2C1 (stereo not given) | 74.28% |
| Cc1occc1C(=O)N1CCOCC2(CCN(Cc3nccs3)C2)C1.O=C(O)C(F)(F)F (stereo not given) | -1.117% |
| CC(C)c1noc(CN2CCC(C3CCCCCN3S(C)(=O)=O)CC2)n1.Cl (stereo not given) | 5.236% |
| CNS(=O)(=O)c1cccc(CNC(=O)c2c(C)oc(C)c2C)c1 | 20.61% |
